Measured values from PubChem BioAssay (Tox21).
“And” between values parts separate entries of the source, which are not always exact repeats. Equal entries are not always repeated. Records with an inconclusive call do not appear. A call without a number means that no potency is given here. More than one record can exist for a structure, and the calls need not agree. The source made the active and inactive calls. Unless noted, calls come from the whole dose curve.

Tests used:
[1] = qHTS assay to identify small molecule antagonists of the sonic hedgehog signaling (Shh) pathway (AID 1259369); note: nearly all actives have a fitted effect of over 45% in size; note: potency is the fitted concentration of half-maximal effect
How it was run: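 Luminescence readout: firefly Luc under Gli1 response element in 3T3Gli1-Luc cells (NIH/3T3 clone). Antagonist mode, stimulation by conditioned medium; compound exposure 24hr at 37 C, 5% CO2.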

[2] = qHTS assay to identify small molecule agonists of the androgen receptor (AR) signaling pathway in the presence of an antagonist - cell viability counter screen (AID 1259379; active = well fitted curve in the direction sought with a large enough effect in the repeat runs; an effect the other way counts as inactive or inconclusive; note: nearly all actives have a fitted effect of over 25% in size; note: potency is the fitted concentration of half-maximal effect)
How it was run: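 Viability counter screen: CellTiter-Fluor fluorescence, measured in the same wells as the luciferase read-out. MDA-kb2 cells, 3,000/well, with nilutamide at 3.0uM final and compounds at 15 concentrations, 16 hr at 37C, 0% CO2.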

[3] = qHTS assay to identify small molecule agonists of the estrogen receptor beta (ER-beta) signaling pathway - cell viability counter screen (AID 1259380; active = well fitted curve in the direction sought with a large enough effect in the repeat runs; an effect the other way counts as inactive or inconclusive; note: nearly all actives have a fitted effect of over 30% in size; note: potency is the fitted concentration of half-maximal effect)
How it was run: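 Luminescence read-out (CellTiter-Glo, 30 min, room temp) taken in the same wells as the beta-lactamase reporter assay; ER-beta-UAS-bla HEK293T cells exposed to DMSO-dissolved compounds for 16 hr at 37C in 2% charcoal-stripped FBS medium.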

[4] = qHTS assay to identify small molecule antagonists of the estrogen receptor beta (ER-beta) signaling pathway - cell viability counter screen (AID 1259382; active = well fitted curve in the direction sought with a large enough effect in the repeat runs; an effect the other way counts as inactive or inconclusive; note: nearly all actives have a fitted effect of over 55% in size; note: potency is the fitted concentration of half-maximal effect)
How it was run: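 Luminescent ATP read-out (CellTiter-Glo, 30 min, RT) taken in the same wells as the bla reporter assay. HEK293T ER-beta-UAS-bla cells in 2% charcoal-stripped FBS were exposed to compounds with 1nM E2 for 16 hr at 37C.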

[5] = molecular target: Estrogen receptor (Homo sapiens) (UniProt P03372); experiment: qHTS assay to identify small molecule agonists of the estrogen receptor alpha (ER-alpha) signaling pathway in the presence of an antagonist (AID 1259383); note: top concentration of the series differs between compounds; nearly all actives have a fitted effect of over 15% in size
Estrogen receptor (Homo sapiens), sequence (P03372 whole entry, looked up): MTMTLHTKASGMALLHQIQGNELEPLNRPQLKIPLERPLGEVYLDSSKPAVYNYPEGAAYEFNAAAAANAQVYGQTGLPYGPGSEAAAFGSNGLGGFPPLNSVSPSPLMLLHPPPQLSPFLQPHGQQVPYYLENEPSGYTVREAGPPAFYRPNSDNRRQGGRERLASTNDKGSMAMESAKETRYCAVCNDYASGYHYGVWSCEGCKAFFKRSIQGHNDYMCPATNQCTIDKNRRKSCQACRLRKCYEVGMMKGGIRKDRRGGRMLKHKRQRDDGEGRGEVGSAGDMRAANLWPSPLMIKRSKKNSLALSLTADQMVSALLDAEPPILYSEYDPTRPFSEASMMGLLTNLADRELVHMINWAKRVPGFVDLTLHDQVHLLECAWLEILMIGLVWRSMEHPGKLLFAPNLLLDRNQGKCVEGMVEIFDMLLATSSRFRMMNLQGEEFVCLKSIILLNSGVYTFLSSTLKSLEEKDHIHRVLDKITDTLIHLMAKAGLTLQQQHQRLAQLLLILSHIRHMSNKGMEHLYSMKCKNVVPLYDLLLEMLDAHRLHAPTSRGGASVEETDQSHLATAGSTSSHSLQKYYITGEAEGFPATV
How it was run: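 Luciferase luminescence (ONE-Glo, 30min at room temperature) measured in VM7Luc4E2 cells after 22hr compound exposure at 15 concentrations, with 10.0nM ICI-182,780 final present; cells express endogenous ER-alpha and carry four EREs upstream of luciferase.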

[6] = qHTS assay to identify small molecule agonists or antagonists of the thyroid stimulating hormone receptor (TSHR) signaling pathway - wild type cell line counter screen (AID 1259384)
How it was run: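 Wild-type HEK293 cells were plated 18 h at 37 C/5% CO2, pin-dosed with compound plus Ro20-1724 medium, held 30 min at room temperature, then given cAMP-d2 and anti-cAMP-cryptate; fluorescence was read after 1 h. Fifteen concentrations, triplicate.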

[7] = molecular target: Thyrotropin receptor (Homo sapiens) (UniProt P16473); experiment: qHTS assay to identify small molecule antagonists of the thyroid stimulating hormone receptor (TSHR) signaling pathway (AID 1259385); note: nearly all actives have a fitted effect of over 20% in size; note: potency is the fitted concentration of half-maximal effect
Thyrotropin receptor (Homo sapiens), sequence (P16473 whole entry, looked up): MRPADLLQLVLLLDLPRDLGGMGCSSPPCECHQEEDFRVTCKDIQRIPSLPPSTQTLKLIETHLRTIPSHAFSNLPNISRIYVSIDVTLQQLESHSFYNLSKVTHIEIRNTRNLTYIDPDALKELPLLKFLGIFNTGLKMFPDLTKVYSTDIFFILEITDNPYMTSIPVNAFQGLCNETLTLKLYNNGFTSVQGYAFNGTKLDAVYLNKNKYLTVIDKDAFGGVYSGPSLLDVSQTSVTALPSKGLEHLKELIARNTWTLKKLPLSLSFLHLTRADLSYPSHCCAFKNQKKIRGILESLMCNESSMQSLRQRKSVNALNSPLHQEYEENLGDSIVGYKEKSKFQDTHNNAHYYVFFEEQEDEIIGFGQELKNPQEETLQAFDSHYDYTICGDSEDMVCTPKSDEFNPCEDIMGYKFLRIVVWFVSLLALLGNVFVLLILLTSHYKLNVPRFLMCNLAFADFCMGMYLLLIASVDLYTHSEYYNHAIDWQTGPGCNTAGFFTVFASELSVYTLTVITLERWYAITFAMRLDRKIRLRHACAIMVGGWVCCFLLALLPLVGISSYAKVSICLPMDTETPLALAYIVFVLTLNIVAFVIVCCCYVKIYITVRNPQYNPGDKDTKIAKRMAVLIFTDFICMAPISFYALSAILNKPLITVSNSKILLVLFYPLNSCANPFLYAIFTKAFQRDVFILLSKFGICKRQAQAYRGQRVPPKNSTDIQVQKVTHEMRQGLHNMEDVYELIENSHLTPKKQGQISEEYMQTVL
How it was run: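 TSHR-HEK293 cells were plated and held 18 h at 37C/5% CO2, then given compound plus Ro20-1724 and stimulated with TSH at 1.5 ng/mL final. After 30 min at room temperature, cAMP was detected with cAMP-d2/anti-cAMP-cryptate (1 h) by fluorescence.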

[8] = qHTS assay to identify small molecule agonists of the estrogen receptor alpha (ER-alpha) signaling pathway in the presence of an antagonist - cell viability counter screen (AID 1259386; active = well fitted curve in the direction sought with a large enough effect in the repeat runs; an effect the other way counts as inactive or inconclusive;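 note: series mostly up to about 92 µM; cells exposed to compounds for 22 h at 37 °C before the viability read; nearly all actives have a fitted effect of over 30% in size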)
How it was run: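 Read-out: CellTiter-Fluor fluorescence after 1hr reagent incubation, measured in the same wells as the luciferase readout. VM7Luc4E2 cells were exposed to 15 compound concentrations with 10.0nM ICI-182,780 for 22hr at 37C.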

[9] = molecular target: Progesterone receptor (Homo sapiens) (UniProt P06401); experiment: qHTS assay to identify small molecule agonists of the progesterone receptor (PR) signaling pathway (AID 1346784); note: nearly all actives have a fitted effect of over 30% in size
Progesterone receptor (Homo sapiens), sequence (P06401 whole entry, looked up): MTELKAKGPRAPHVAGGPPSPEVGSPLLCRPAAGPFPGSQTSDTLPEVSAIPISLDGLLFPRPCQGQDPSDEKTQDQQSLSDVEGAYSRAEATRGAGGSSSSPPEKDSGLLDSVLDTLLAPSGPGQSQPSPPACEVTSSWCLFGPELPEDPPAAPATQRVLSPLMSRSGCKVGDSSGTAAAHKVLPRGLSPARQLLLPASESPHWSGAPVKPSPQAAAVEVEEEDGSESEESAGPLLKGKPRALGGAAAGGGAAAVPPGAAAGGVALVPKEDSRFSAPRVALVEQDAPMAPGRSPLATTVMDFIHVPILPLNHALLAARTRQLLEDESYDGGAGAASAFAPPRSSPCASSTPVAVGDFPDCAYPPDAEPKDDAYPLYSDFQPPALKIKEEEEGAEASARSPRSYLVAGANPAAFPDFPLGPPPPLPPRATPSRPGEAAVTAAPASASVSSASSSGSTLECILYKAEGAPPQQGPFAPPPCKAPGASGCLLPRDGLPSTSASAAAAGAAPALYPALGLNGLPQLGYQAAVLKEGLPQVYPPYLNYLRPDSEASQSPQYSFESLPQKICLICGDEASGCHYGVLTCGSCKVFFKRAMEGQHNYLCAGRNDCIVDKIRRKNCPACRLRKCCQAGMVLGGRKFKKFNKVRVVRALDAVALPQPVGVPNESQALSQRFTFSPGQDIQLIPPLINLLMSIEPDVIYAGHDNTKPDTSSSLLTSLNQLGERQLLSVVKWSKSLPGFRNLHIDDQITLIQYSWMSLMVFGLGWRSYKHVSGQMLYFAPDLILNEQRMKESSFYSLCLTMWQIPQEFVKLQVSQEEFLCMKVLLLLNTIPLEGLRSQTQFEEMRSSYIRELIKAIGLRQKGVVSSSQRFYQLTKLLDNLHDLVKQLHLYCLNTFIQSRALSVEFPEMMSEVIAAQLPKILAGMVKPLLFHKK
How it was run: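 Fluorescence from LiveBLAzer B/G FRET substrate cleavage (2 hr, RT) reported PR activation in PR-UAS-bla HEK 293T cells treated 16 hr at 37C/5% CO2 with compounds; medium contained 2% charcoal-stripped FBS.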

[10] = molecular target: Progesterone receptor (Homo sapiens) (UniProt P06401); experiment: qHTS assay to identify small molecule antagonists of the progesterone receptor (PR) signaling pathway (AID 1346795; active = well fitted inhibition curve with a large enough effect in the signal ratio in the repeat runs, not every such curve was filed as active; the % refers to the signal ratio)
How it was run: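 Fluorescence intensity measured 2 hr after adding beta-lactamase FRET substrate to PR-UAS-bla HEK293T cells that had been co-treated 16 hr with compound and 1 nM R5020 (final concentration) in 2% charcoal-stripped FBS.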

[11] = qHTS assay to identify small molecule agonists of the progesterone receptor (PR) signaling pathway - cell viability counter screen (AID 1346799); note: nearly all actives have a fitted effect of over 45% in size; note: potency is the fitted concentration of half-maximal effect
How it was run: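 In parallel with the beta-lactamase readout, cytotoxicity toward PR-UAS-bla HEK293T cells was measured by CellTiter-Glo luminescence following 16 hr compound incubation in 2% charcoal-stripped FBS medium.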

[12] = qHTS assay to identify small molecule antagonists of the TGF-beta/Smad signaling pathway - cell viability counter screen (AID 1346824; active = well fitted curve in the direction sought with a large enough effect in the repeat runs; an effect the other way counts as inactive or inconclusive; note: nearly all actives have a fitted effect of over 50% in size)
How it was run: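 SBE-bla HEK 293T cells were plated overnight at 37 C, then given compounds in DMSO plus TGF-beta1 (added as 0.25 ng/mL solution) for 5 hr. After the bla read, CellTiter-Glo was added to the same wells and luminescence read after 30 min at room temperature.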

[13] = qHTS assay to identify small molecule agonists of the TGF-beta/Smad signaling pathway (AID 1346859; active = well fitted activation curve with a large enough effect in the signal ratio in the repeat runs, not every such curve was filed as active; the % refers to the signal ratio; note: series mostly up to about 77 µM)
How it was run: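 After overnight seeding, SBE-bla HEK 293T cells are dosed with compounds in DMSO and kept 5 hr at 37 C, 5% CO2. LiveBLAzer-type FRET substrate is then applied for 2 hr at room temperature.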

[14] = molecular target: Thyrotropin-releasing hormone receptor (Homo sapiens) (UniProt P34981); experiment: qHTS assay to identify small molecule antagonists of the thyrotropin-releasing hormone receptor (TRHR) signaling pathway (AID 1346877; active = well fitted inhibition curve with a large enough effect in the repeat runs, not every such curve was filed as active; note: potency is the fitted concentration of half-maximal effect)
Thyrotropin-releasing hormone receptor (Homo sapiens), sequence (P34981 whole entry, looked up): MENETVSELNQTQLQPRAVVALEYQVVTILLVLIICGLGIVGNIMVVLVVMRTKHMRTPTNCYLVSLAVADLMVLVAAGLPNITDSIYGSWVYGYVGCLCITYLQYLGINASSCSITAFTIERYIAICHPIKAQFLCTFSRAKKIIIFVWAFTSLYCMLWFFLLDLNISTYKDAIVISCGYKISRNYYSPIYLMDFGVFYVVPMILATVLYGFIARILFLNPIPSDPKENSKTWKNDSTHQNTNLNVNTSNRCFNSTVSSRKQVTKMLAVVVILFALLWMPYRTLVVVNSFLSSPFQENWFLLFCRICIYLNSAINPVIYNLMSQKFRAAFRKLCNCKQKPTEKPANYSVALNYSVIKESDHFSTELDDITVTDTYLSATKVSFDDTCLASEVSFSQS
How it was run: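 HEK293/TRHR cells, 18 h, 37 °C; Ca2+ dye 2 h; cpd 5 min RT; TRH 1 nM final; fluorescence read 3 min, 1 s intervals; 15 concs, triplicate.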

[15] = molecular target: Thyrotropin-releasing hormone receptor (Homo sapiens) (UniProt P34981); experiment: qHTS assay to identify small molecule agonists of the thyrotropin-releasing hormone receptor (TRHR) signaling pathway (AID 1346891);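 note: HEK293 cells expressing TRHR with calcium dye readout; series mostly up to about 58 µM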
How it was run: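 Compounds were tested as agonists at 15 concentrations, in triplicate, on TRHR-Hek293 cells; calcium-sensitive dye fluorescence was recorded for 3 min following addition.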

[16] = molecular target: Androgen receptor (Homo sapiens) (UniProt P10275); experiment: qHTS assay to identify small molecule agonists of the androgen receptor (AR) signaling pathway in the presence of an antagonist (AID 1259381); note: nearly all actives have a fitted effect of over 15% in size
Androgen receptor (Homo sapiens), sequence (P10275 whole entry, looked up): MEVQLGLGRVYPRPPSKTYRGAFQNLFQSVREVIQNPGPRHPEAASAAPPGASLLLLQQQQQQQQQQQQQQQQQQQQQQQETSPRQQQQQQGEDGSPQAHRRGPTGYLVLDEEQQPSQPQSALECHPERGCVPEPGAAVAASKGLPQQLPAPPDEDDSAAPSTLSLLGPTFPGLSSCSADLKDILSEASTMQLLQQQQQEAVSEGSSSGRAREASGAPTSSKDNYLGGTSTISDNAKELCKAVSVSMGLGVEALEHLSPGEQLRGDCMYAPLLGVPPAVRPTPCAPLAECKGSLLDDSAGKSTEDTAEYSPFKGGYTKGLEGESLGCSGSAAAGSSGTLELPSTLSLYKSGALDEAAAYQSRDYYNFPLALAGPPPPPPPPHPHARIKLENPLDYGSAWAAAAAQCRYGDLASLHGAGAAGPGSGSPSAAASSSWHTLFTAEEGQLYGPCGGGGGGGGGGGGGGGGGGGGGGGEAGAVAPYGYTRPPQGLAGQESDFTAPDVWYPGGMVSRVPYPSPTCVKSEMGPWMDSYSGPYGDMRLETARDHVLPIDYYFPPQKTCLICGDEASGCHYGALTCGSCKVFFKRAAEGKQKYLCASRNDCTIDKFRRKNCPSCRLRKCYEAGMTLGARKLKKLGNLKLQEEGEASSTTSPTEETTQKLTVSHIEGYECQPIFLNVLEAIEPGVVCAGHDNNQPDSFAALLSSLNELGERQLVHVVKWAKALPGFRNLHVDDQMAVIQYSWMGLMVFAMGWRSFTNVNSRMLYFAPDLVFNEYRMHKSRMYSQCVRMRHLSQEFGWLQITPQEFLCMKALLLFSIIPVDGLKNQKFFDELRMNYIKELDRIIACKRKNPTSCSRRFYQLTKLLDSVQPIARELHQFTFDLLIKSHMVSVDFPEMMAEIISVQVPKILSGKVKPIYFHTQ
How it was run: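 Luciferase read-out (ONE-Glo, 30min room temperature) in MDA-kb2 MMTV-reporter cells; agonist mode run in presence of AR antagonist nilutamide, 3.0uM final. Compounds tested as 15-point series, 16hr exposure at 37C, 0% CO2.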

[17] = qHTS assay to identify small molecule antagonists of the progesterone receptor (PR) signaling pathway - cell viability counter screen (AID 1346798; active = well fitted curve in the direction sought with a large enough effect in the repeat runs; an effect the other way counts as inactive or inconclusive; note: nearly all actives have a fitted effect of over 50% in size; note: potency is the fitted concentration of half-maximal effect)
How it was run: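 CellTiter-Glo luminescence; PR-UAS-bla HEK293T, 3,000 cells/well; compound + R5020, 16 hr, 37C/5% CO2; 30 min RT before read.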

[18] = qHTS assay to identify small molecule agonists of the TGF-beta/Smad signaling pathway - cell viability counter screen (AID 1346829; active = well fitted curve in the direction sought with a large enough effect in the repeat runs; an effect the other way counts as inactive or inconclusive; note: top concentration of the series differs between compounds; nearly all actives have a fitted effect of over 45% in size)
How it was run: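 Compound-treated SBE-bla HEK 293T cells (5 hr, 37 C) were assessed for viability with CellTiter-Glo in parallel with the reporter read.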

Structure (SMILES)	Potency [1]	Potency [2]	Potency [3]	Potency [4]	Potency [5]	outcome [6]	Potency [7]	Potency [8]	Potency [9]	Potency [10]	Potency [11]	Potency [12]	Potency [13]	Potency [14]	outcome [15]	outcome [16]	Potency [17]	Potency [18]
CCCCCCCC	inactive	inactive	inactive	inactive	inactive	inactive	inactive	inactive	inactive	inactive	inactive	inactive	inactive	inactive	inactive	–	–	–
Cc1cc(=O)oc2cc(O)cc(O)c12	21.8 µM (active)	inactive	inactive	inactive	inactive	inactive	–	inactive	–	inactive	–	inactive	–	inactive	inactive	inactive	inactive	–
Cc1c(F)c(N2CCNC(C)C2)cc2c1c(=O)c(C(=O)O)cn2C1CC1 (configuration not stated)	inactive	inactive	inactive	inactive	inactive	inactive	inactive	–	inactive	inactive	inactive	–	–	–	–	–	inactive	inactive
CCCCCCCCCCCCCCCC[N+](C)(C)CC	6.88 µM (active) and 15 nM (active)	48.7 µM (active) and 18.8 µM (active)	54.6 µM (active) and 11.9 µM (active)	34.5 µM (active) and 23.7 µM (active)	inactive	inactive	inactive	–	inactive	–	68.8 µM (active)	–	–	30.2 µM (active) and inactive	inactive	–	68.8 µM (active)	–
c1ccsc1	inactive	inactive	inactive	inactive	inactive	inactive	inactive	inactive	inactive	inactive	inactive	inactive	inactive	inactive	inactive	inactive	inactive	inactive
C=CC(=O)Nc1cc2c(Nc3ccc(F)c(Cl)c3)ncnc2cc1OCCCN1CCOCC1	1.68 µM (active)	841 nM (active)	23.7 µM (active)	inactive	inactive	inactive	26.6 µM (active)	–	–	–	–	–	–	inactive	inactive	inactive	inactive	inactive
Nc1ccc(C(=O)O)c(O)c1	inactive	inactive	inactive	inactive	–	inactive	inactive	inactive	inactive	inactive	inactive	inactive	inactive	inactive	inactive	inactive	–	inactive
c1cnccn1	inactive	inactive	inactive	inactive	inactive	inactive	inactive	inactive	inactive	inactive	inactive	inactive	inactive	inactive	inactive	–	inactive	inactive
Nc1nc2c(ncn2COCCO)c(=O)[nH]1	inactive	inactive	inactive	inactive	inactive	inactive	inactive	inactive	inactive	inactive	–	–	inactive	–	–	–	inactive	inactive
CC(C)(c1cc(Br)c(OCC(Br)CBr)c(Br)c1)c1cc(Br)c(OCC(Br)CBr)c(Br)c1 (configuration not stated)	inactive	inactive	inactive	inactive	inactive	inactive	inactive	inactive	–	–	inactive	inactive	inactive	inactive	inactive	–	inactive	inactive
CCCCCc1ccc(Cl)cc1	inactive	inactive	inactive	inactive	inactive	inactive	inactive	inactive	inactive	inactive	inactive	inactive	inactive	inactive	inactive	–	inactive	inactive
C=C(CC)C(=O)c1ccc(OCC(=O)O)c(Cl)c1Cl	6.68 µM (active)	60700 nM (active)	48.2 µM (active)	60.7 µM (active)	inactive	inactive	inactive	inactive	–	–	–	–	–	inactive	inactive	–	inactive	inactive
